Only a selection was taken, and hits are over-represented in it overall.
TTR transcr act – increases transthyretin transcription; SH-SY5Y TTR promoter Gaussia luciferase, luminescence; 100% = recombinant luciferase protein wells; 92,000 compounds, 1.3% hits; activation, % at 16.7 µM;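 active means activation above the mean of all tested compounds plus 3 SD, cut at about 9.5% in these data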;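 further: cells exposed to compounds for one day before reading; 0% = median of all test compound wells on the plate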
HuH7 TTR inh – HuH7 TTR transcription inhibition, counter-screen. shares compounds with TTR transcr act. HuH7 TTR promoter-Gaussia luciferase reporter, luminescence. inhibition, % at 16.7 µM. 1,100 compounds, 4% hits;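 active means average inhibition above the solvent-only control wells' mean plus 3 SD, cut at about 15% in these data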;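 further: 0% = cells with DMSO only and 100% = cells with inhibitor control FD; inhibitors lower well luminescence so higher value means more inhibition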
TTR act confirm – human TTR transcription activation, confirmation. SHSY5Y TTR promoter Gaussia luciferase, luminescence; 100% = purified Lucia enzyme wells, no cells. 1,100 tested, under 10 active. shares compounds with TTR transcr act. AID 1117280. activation, % at 16.7 µM;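 active means mean activation above a set limit taken from the earlier primary screen, cut at about 11% in these data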;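 further: 0% = DMSO-treated cells and 100% = recombinant Lucia luciferase without cells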
* = called active by the depositor.

SMILES	TTR transcr act	others
O=S1(=O)c2c(cccc2N2CC[C@@H](O)C2)OCCCN1C1CC1	-0.1
CCCCNC(=O)Nc1c(C(=O)OCC)[nH]c2ccccc12	1.0
CCOC(=O)c1c(NC(=O)COc2cccc3c2CCN(C)C3=O)sc2c1CCC2	-1.9
C[C@H]1CCCN1c1cccc2c1S(=O)(=O)N1CC[C@@H](C1)O2	0.5
O=C1Cc2cc(S(=O)(=O)Nc3ccccc3Cl)cc3c2N1CCC3	-0.2
COCCCNC(=O)C[C@H]1C[C@@]2(C(=O)OC)C(=C[C@H](C3CCCC3)O[C@@H]2C)N(Cc2cccc3ccccc23)C1=O	-0.2
COc1ccc2c3c([nH]c2c1)C1=NCC[C@]12c1ccccc1N=CN2CC3	-1.3
Cc1ccccc1CN1CCCCC(NC(=O)c2ccc(N(C)C)cc2)C1=O (centres undefined)	13.0*	HuH7 TTR inh=11.2;TTR act confirm=-1.5
Cc1ccc(CN(C)C[C@H]2OCc3cnnn3CCCC(=O)N([C@H](C)CO)C[C@@H]2C)cc1	2.4
COc1cc(OC)c(NC(=O)c2cccc(F)c2)cc1Cl	-1.9
O=C(N/N=C/c1cccnc1)c1ccco1	1.7
Cc1ccc(S(=O)(=O)N2c3ccccc3C[C@H]2CCC(=O)c2ccccc2)cc1	-2.1
Cc1ccc(N(CC(=O)Nc2c(C)n(C)n(-c3ccccc3)c2=O)S(C)(=O)=O)cc1C	3.0
COC(=O)C1CN(CCO)CCS(=O)(=O)N1Cc1cn(Cc2cccc(Cl)c2)nn1 (centres undefined)	-0.1
Cc1cc(Br)cn2c(Cc3cccc(F)c3)c(C3CCCCC3)nc12	3.4
O=C(O)C1(C(=O)O)CCC2(CCCCC2)CC1	10.0*	HuH7 TTR inh=-12.9;TTR act confirm=1.3
Nc1nnnn1/N=C/c1cc(Br)ccc1O	11.5*	HuH7 TTR inh=-17.0;TTR act confirm=0.4
COc1ccc(C(=O)NCC(=O)OCC(=O)c2ccc3c(c2)OCCO3)cc1	0.5
COc1ccc(CC(=O)N2CCc3ccccc32)cc1	21.0*	HuH7 TTR inh=-23.7;TTR act confirm=0.1
OCc1c(Cl)nc2ccccn12	1.7
Cc1nc(-c2cc(C#N)c(=O)[nH]c2C)cs1	16.0*	HuH7 TTR inh=-12.0;TTR act confirm=1.0
O=C(O)CCc1nc(-c2cccs2)no1	-1.5
Cc1ccc(C(=O)n2ccc3ccc(-c4ccc5ccn(Cc6ccccc6)c5c4)cc32)cc1	-1.2
CC(C)n1c(=O)c2ccccc2n1Cc1cn(CCc2c[nH]c3ccccc23)nn1	2.3
CCOC(=O)N1CCN(C(=O)COC(=O)c2ccc(N(C)C)cc2)CC1	-0.4
SMILES	TTR transcr act	others
COC(=O)[C@]12C[C@H](CC(=O)NCCc3ccccc3OC)C(=O)N(Cc3cccc4ccccc34)C1=C[C@H](C1CCCC1)O[C@@H]2C	-1.2
CCOC(=O)C1=C(c2ccccc2)OC(N)=C(C#N)C1C1CCCCC1 (centres undefined)	-2.1
Cc1ccc(NC(=O)c2cccc(NC(=O)CC3SC(N4CCCCC4)=NC3=O)c2)nc1 (centres undefined)	9.8*	HuH7 TTR inh=-5.5;TTR act confirm=-0.1
CC(C)c1ccc(OCC(=O)Nc2ccncc2)cc1	-0.7
Cc1cccc(N(C(=O)Cn2nnc3ccccc32)C(C(=O)NCc2ccco2)c2ccncc2)c1C (centres undefined)	0.8
CCC(C)[C@H](NC(=O)[C@H](Cc1ccccc1)NC(=O)OC(C)(C)C)C(=O)NCc1ccccc1Br (some centres undefined)	2.1
O=C(OCc1ccc(CSc2nnc(-c3cccc4ccccc34)o2)cc1)c1ccc(F)cc1	-0.6
COc1ccccc1NC(=O)CN(C)S(=O)(=O)c1cc(C)ccc1OC	-1.5
Cc1cccc(C)c1-n1nnnc1C1c2ccccc2OCC(=O)N1Cc1ccc(F)cc1 (centres undefined)	-0.7
C1=CC2CCC1ON2c1ccccc1 (centres undefined)	16.7*	HuH7 TTR inh=-4.1;TTR act confirm=0.3
O=C(N/N=C\C=C\c1ccco1)c1cncc(Br)c1	12.6*	HuH7 TTR inh=-1.7;TTR act confirm=-0.4
Cc1nc2ccccc2n1Cc1n[nH]c(=S)n1-c1ccc(Cl)cc1	0.5
O=C1CN(C(=O)C2CCCCC2)C=CN1CCc1ccccc1Br	-0.4
CN1C(c2ccccc2)CC2CN(c3ccccc3)C(=O)C21 (centres undefined)	2.2
O=C1[C@H]2[C@@H](c3ccc(F)cc3)N3C(=O)N(c4cccc(Br)c4)C(=O)[C@@]3(Cc3ccccc3)[C@H]2C(=O)N1C1CCCCC1	1.6
COC(=O)[C@]12C[C@H](CC(=O)NCC3CCCCC3)C(=O)N(Cc3cccc4ccccc34)C1=C[C@H](C(C)C)O[C@@H]2C1CC1	-0.7
O=C(Nc1ccccc1)c1sc(Cl)nc1-c1ccccc1	0.2
CCN(CC(=O)Nc1c(F)cccc1F)C(=O)c1c(-c2ccccc2Cl)noc1C	-0.6
COC(=O)[C@]12C[C@H](CC(=O)N3CCCCC3)C(=O)N(Cc3ccco3)C1=C[C@H](COCc1ccccc1)O[C@@H]2C	-0.5

Assay outcomes deposited in PubChem BioAssay by The Scripps Research Institute Molecular Screening Center.
